Test results as given in PubChem BioAssay AID651662 (NMMLSC, 2012).
Unmarked numbers belong to inactive results.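 How the source made its calls: active means fitted concentration giving half the fluorescence drop below 100 µM; inactive means the rest.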

Experiment: fluorescence decrease in K562 empty-vector cells, dose response, counter-screen for ABCB6 inhibitor project, cell-based, flow cytometry, PowderSet01 powders (AID 651662)
Settings: 1 h; series mostly up to 100 µM; percent response (fluorescence change): at the top concentration

SMILES | percent response (fluorescence change) [%]
CC(=O)Nc1ccc(NC(=O)c2nc(S(=O)(=O)Cc3ccccc3)ncc2Cl)cc1 | 443
CC(=O)Nc1ccc(NC(=O)c2nc(S(=O)(=O)Cc3cccc(C)c3)ncc2Cl)cc1 | 2610
CCc1ccc(NC(=O)c2nc(S(=O)(=O)Cc3ccccc3)ncc2Cl)cc1 | 518
CCOc1ccccc1NC(=O)c1nc(S(=O)(=O)Cc2cccc(C)c2)ncc1Cl | 512
